Percent Effect data for eleven compounds are collected here from ChEMBL document CHEMBL3988442, “University of Dundee, Small-Polar-MMV Screening Library” (2021).

Set-up in all cases: scale not given: direction of the effect not stated beside the values
The target of test [1] is Protein translocase subunit SecA (Escherichia coli (strain K12)) (UniProt P10408). Kind of test: Assay to Identify E. coli SecA ATPase Inhibitors. It counts as functional. The note with it: 30 µM.
The target of test [2] is T1, Ubiquitin-activating enzyme e1, putative (Leishmania donovani (strain BPK282A1)) (UniProt E9BSI1).
T1 sequence (whole entry): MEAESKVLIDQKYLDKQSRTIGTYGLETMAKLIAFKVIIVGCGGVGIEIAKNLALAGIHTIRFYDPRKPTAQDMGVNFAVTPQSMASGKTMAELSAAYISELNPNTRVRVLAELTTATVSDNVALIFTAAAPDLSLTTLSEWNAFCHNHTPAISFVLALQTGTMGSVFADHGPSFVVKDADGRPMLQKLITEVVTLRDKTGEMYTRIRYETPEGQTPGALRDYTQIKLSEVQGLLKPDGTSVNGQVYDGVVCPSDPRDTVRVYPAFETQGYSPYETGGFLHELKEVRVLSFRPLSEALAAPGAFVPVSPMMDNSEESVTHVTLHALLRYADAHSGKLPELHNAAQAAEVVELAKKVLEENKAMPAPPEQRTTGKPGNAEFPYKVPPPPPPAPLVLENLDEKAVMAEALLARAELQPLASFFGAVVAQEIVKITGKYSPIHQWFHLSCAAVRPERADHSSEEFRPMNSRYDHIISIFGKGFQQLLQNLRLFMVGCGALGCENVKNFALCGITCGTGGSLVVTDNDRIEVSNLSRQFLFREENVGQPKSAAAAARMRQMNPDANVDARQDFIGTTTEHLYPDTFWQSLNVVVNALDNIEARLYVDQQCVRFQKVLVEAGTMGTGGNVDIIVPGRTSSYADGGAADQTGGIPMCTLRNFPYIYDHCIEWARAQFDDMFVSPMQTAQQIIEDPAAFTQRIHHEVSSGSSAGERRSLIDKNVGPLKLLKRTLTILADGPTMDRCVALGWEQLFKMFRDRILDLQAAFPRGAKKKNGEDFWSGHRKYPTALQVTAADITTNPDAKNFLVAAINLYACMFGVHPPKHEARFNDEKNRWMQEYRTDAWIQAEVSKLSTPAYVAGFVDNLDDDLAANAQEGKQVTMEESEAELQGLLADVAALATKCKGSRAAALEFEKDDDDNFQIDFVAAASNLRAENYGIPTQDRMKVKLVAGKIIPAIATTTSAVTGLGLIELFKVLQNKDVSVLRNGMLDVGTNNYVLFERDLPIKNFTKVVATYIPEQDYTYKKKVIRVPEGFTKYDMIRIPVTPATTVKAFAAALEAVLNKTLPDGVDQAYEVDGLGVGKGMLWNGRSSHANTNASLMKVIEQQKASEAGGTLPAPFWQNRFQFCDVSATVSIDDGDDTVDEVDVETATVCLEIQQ
The test is described as follows: Leishmania donovani Ubiquitin Activating Enzyme (LdE1). The note with it: 30 µM. Format: functional.

Test [3] addresses AMP-activated protein kinase, AMPK (Homo sapiens) (UniProt P54646+O43741+P54619+Q9UGJ0+Q9Y478+Q13131+Q9UGI9). Kind of test: AMP-dependent Kinase enzyme assay. An in vitro enzyme assay that detects ADP turnover that is directly proportional to AMPK activity. This uses naive AMPK that is activated during the assay with MK-8722. It counts as functional. The note with it: 30 µM.
Test [4] addresses Sialic acid-binding Ig-like lectin 9 (Homo sapiens) (UniProt Q9Y336). Kind of test: Hs-Siglec9 ALPHAscreen SOP 20170721. The settings on record: 10 µM.
The test system of a further test is Trypanosoma cruzi. The test is described as follows: Trypanosoma cruzi phosphomannomutase and mannose-1-phosphate guanylyltransferase assay. It counts as functional. The note with it: 10 µM.
Test [5] addresses T2, Arginase-2, mitochondrial (Homo sapiens) (UniProt P78540).
T2 sequence (whole entry): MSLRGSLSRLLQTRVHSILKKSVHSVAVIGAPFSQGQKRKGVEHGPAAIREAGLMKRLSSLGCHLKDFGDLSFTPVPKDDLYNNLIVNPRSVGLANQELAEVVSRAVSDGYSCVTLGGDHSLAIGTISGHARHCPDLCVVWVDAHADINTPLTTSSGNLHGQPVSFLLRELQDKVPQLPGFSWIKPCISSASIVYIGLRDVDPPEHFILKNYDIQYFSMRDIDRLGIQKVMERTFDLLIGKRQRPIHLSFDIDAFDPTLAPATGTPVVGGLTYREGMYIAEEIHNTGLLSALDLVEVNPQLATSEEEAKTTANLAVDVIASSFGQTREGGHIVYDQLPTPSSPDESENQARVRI
Kind of test: in vitro enzyme assay to detect the production of urea directly proportional to the activity of Arginase II. Note: in the data most compounds retested in dose-response had high values. Format: functional. The settings on record: 33.3 µM.

Test [6] addresses T3, Proteasome subunit beta (Trypanosoma cruzi) (UniProt O96673).
T3 sequence (whole entry): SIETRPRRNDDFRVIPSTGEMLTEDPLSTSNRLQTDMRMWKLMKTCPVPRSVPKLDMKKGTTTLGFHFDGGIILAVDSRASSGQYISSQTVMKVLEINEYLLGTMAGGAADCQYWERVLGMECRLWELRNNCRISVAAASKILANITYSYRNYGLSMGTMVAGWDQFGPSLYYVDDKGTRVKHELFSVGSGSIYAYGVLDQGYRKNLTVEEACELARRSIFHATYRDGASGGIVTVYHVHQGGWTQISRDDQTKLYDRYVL
Kind of test: Trypanosoma cruzi proteasome chymotrypsin-like activity (TcProtChymo) assay. Note: in the data most compounds retested in dose-response had high values. Format: functional. The note with it: 9.37 µM.

The species named for another test is Homo sapiens. The test is described as follows: To identify inhibition of the IFN signalling (Jak-Stat) pathway via expression of an eGFP reporter gene under the control of an IFN-stimulated response element (ISRE) containing MxA promoter. Format: functional. The note with it: 30 µM.
The target of test [7] is T4, Tyrosyl-tRNA synthetase, putative (Trypanosoma cruzi (strain CL Brener)) (UniProt Q4DSP6).
T4 sequence (whole entry): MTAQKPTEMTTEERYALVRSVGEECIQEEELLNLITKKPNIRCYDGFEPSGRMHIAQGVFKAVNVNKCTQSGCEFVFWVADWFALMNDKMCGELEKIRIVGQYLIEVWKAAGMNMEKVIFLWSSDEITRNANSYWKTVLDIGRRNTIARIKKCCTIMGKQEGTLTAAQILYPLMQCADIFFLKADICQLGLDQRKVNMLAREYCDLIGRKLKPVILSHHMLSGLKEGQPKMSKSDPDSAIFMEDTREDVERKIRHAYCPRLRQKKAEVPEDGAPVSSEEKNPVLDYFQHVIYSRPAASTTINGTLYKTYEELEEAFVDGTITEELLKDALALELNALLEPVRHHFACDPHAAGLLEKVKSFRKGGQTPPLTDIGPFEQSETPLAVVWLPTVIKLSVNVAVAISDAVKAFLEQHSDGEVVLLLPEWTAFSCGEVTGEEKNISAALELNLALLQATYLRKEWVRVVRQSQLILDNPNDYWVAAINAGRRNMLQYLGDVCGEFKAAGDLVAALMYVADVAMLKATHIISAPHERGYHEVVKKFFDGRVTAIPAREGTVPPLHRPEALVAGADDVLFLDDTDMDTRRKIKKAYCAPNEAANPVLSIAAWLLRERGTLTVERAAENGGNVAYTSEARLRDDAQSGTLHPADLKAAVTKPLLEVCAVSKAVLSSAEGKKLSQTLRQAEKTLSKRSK
The test is described as follows: Trypanosoma cruzi tyrosyl tRNA synthetase (TcYRS) _High Tyrosine SOP. Note: in the data most compounds retested in dose-response had high values. It counts as functional. The settings on record: 30 µM.

Test [8] deals with T4, Tyrosyl-tRNA synthetase, putative (Trypanosoma cruzi (strain CL Brener)). The test is described as follows: Trypanosoma cruzi tyrosyl tRNA synthetase (TcYRS) SOP. It counts as functional. The settings on record: 30 µM.
Test [9] addresses Chromo domain-containing protein 1 (Saccharomyces cerevisiae (strain ATCC 204508 / S288c) (Baker's yeast)) (UniProt P32657). The test is described as follows: ScCHD-1 Enzyme Inhibition Assay. Note: in the data most compounds retested in dose-response had high values. Format: functional. The settings on record: 30 µM.

For some of these results: Results with a measured potency or affinity are listed apart.

Protein translocase subunit SecA (Escherichia coli (strain K12)), sequence (P10408 whole entry): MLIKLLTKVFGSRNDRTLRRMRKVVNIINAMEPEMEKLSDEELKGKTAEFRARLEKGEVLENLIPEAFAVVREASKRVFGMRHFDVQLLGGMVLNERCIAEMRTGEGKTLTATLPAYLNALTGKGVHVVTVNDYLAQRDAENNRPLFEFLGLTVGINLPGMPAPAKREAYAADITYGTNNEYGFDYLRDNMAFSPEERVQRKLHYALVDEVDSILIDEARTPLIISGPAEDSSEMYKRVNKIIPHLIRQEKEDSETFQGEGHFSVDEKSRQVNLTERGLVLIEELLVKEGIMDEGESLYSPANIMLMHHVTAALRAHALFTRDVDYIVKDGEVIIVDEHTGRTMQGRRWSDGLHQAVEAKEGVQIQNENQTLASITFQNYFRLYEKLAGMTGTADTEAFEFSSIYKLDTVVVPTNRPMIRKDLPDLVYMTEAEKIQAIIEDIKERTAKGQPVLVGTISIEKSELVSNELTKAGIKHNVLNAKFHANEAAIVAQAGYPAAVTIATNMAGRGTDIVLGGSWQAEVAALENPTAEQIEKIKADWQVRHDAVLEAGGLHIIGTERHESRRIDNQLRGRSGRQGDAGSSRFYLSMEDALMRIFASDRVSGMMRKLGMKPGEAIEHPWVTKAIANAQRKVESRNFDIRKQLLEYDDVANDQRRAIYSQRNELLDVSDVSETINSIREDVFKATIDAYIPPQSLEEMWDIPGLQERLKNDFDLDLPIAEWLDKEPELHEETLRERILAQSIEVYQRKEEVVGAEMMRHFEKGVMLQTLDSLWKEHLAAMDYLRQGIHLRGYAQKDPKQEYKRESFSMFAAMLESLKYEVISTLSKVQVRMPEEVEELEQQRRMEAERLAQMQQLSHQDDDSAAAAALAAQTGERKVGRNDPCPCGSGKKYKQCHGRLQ
Sialic acid-binding Ig-like lectin 9 (Homo sapiens), sequence (Q9Y336 whole entry): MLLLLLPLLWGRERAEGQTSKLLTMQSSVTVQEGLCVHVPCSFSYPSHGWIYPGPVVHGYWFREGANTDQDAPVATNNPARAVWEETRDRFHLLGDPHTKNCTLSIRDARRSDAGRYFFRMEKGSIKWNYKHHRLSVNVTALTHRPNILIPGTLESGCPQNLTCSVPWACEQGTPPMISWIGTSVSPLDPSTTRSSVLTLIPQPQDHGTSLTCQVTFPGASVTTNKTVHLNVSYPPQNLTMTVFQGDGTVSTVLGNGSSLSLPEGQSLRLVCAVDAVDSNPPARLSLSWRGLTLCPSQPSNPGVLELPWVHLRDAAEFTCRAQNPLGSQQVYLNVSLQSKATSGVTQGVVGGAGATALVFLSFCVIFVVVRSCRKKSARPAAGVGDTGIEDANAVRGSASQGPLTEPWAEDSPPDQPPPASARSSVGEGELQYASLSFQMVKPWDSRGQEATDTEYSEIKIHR
Chromo domain-containing protein 1 (Saccharomyces cerevisiae (strain ATCC 204508 / S288c) (Baker's yeast)), sequence (P32657 whole entry, the tested form may be a part): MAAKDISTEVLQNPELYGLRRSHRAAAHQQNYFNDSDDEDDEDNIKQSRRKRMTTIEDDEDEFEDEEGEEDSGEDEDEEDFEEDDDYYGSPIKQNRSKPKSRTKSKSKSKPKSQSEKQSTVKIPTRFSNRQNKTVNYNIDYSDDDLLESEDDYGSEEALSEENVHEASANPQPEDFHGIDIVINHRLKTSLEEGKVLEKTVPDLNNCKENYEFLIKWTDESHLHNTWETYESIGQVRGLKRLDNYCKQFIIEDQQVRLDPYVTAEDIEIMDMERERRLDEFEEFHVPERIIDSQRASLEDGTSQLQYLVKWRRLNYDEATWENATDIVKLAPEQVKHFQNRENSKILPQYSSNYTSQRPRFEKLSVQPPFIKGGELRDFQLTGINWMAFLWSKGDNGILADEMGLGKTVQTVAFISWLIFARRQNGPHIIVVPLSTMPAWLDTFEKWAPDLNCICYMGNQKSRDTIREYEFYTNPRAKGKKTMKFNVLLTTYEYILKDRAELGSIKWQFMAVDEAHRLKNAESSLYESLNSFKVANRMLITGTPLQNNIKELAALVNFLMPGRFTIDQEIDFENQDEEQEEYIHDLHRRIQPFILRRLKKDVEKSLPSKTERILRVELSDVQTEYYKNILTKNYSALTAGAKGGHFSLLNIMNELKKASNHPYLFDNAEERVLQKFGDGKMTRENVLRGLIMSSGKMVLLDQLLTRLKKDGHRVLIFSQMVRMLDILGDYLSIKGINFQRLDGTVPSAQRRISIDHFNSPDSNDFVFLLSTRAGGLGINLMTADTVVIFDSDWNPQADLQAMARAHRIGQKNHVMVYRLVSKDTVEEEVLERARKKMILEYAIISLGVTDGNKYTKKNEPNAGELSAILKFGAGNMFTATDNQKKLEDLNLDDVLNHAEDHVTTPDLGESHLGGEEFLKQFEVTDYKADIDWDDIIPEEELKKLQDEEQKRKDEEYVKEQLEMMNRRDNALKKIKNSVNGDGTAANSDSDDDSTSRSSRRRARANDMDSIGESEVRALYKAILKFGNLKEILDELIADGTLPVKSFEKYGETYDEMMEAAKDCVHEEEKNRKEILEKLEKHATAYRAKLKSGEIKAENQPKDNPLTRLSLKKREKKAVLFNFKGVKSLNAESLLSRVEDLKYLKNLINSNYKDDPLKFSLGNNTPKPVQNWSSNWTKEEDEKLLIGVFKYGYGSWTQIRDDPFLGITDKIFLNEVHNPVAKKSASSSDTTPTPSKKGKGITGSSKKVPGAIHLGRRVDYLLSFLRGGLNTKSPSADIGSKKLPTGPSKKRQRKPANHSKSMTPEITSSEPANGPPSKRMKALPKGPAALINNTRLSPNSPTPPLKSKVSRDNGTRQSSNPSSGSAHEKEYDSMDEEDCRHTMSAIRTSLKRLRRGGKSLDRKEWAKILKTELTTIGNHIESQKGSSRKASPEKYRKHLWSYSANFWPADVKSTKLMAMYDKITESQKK

Consider `Cc1cc(C(=O)NCc2ccccn2)no1`, for which the Percent Effect was 0.824% in [1]; 2.7% in test [2]; -14.1% in test [3]; -0.919% in test [4]; 2.92% with Trypanosoma cruzi; -3.21% in test [5]. The Percent Effect was 6.49% in test [6]; 7.17% in the test listed under Homo sapiens; 3.45% in test [7]; -63% in test [8]; 0.179% in [9].
With `Cc1nn(C)c(N(C)C)c1CNCc1ccccc1CN(C)C`, the Percent Effect in test [1] is -1.22%; in test [2], 24.1%; in [3], -13.2%; in test [4], -7.18%; in the test on Trypanosoma cruzi, -1.54%; in [5], -6.24%. Moreover, the Percent Effect in [6] is 15.9%; in the test filed under Homo sapiens, -0.0229%; in [7], 1.04%; in test [8] it was 2.53%; in test [9], -30.7%.
As for `CN(CC(=O)N1CCCC1Cn1cccn1)c1cnccn1` (stereo unspecified), the Percent Effect in test [1] is -5.14%; in test [2], 0%; in test [3], 0.965%; in [4], 10.7%; with Trypanosoma cruzi, -1.6%; in [5], -1.9%. In addition, the Percent Effect is -0.901% in [6]; 15.8% in the test filed under Homo sapiens; -2.46% in test [7]; -1.27% in test [8]; -2.89% in test [9].
On to `CN1CCCC1c1cccc(Cc2ccccc2F)n1` (stereo unspecified), for which the Percent Effect in [1] was -3.07%; in test [2] it was -20.3%; in test [3], 13.4%; in test [4] it was 1.77%; with Trypanosoma cruzi, -0.79%; in [5], -3.02%. The Percent Effect is -1.87% in test [6]; 49.3% in the test filed under Homo sapiens; 14% in [7]; 11.7% in test [8]; 0.4% in test [9].
Consider `COCCNC(=O)[C@H]1C[C@@H]2CCN(Cc3ccoc3)C[C@H]2O1`, for which the Percent Effect was -1.42% in test [1]; 8.11% in test [2]; 5.25% in [3]; -7.78% in test [4]; -8.7% with Trypanosoma cruzi; 7.96% in [5]. In addition, the Percent Effect in test [6] is 23.2%; in the test filed under Homo sapiens, 2.97%; in test [7], 0%; in test [8], 7.69%; in [9] it was -1.51%.
On to `Cc1cc(CN(C)C(=O)NCc2cccc(N3CCCC3=O)c2)no1`, for which the Percent Effect in test [1] was -4.74%; in [2], 7.59%; in test [3] it was -1.15%; in [4], 7.78%; with Trypanosoma cruzi, 6.14%; in [5], -4.94%. For the same compound, the Percent Effect in test [6] was -4.5%; in the test listed under Homo sapiens, -10.2%; in test [7], 1.48%; in test [8], 1.27%; in [9] it was -1.62%.
Regarding `O=C(O)c1csc(S(=O)(=O)N2CCCc3ccc(F)cc32)c1`, the Percent Effect in test [1] was -6.97%; in test [2], -2.67%; in test [3], -4.41%; in test [4] it was 4.48%; in the test with Trypanosoma cruzi, 0.682%; in test [5] it was 0%. The Percent Effect in test [6] is 6.1%; in the test filed under Homo sapiens it was 8.48%; in test [7], -13.7%; in test [8], -13.6%; in test [9], -5.31%.
With `O=C(NCCc1ccc(Cl)s1)NCc1nnc2n1CCC2`, the Percent Effect in test [1] is -5.75%; in test [2], 18.4%; in test [3] it was -1.91%; in test [4] it was -9.75%; in the test with Trypanosoma cruzi, -6.07%; in test [5] it was -3.96%. For the same compound, the Percent Effect is 15.5% in test [6]; 4.94% in the test listed under Homo sapiens; 4.43% in test [7]; 11.1% in test [8]; -7.66% in [9].
Take `CN(CCC#N)C(=O)CN1CCCC1c1ccsc1` (stereo unspecified): the Percent Effect is -7.51% in test [1]; 0% in [2]; -7.58% in [3]; 1.78% in test [4]; -3.62% in the test on Trypanosoma cruzi; 0.924% in test [5]. Further, the Percent Effect in [6] is -1.26%; in the test filed under Homo sapiens it was 11.9%; in [7], -2.97%; in test [8], -1.22%; in test [9], 7.91%.
Turning to `Cc1nnc(C(C)NCC2(c3c(F)cccc3F)CCCC2)o1` (stereo unspecified), the Percent Effect in test [1] was -2.54%; in test [2], -2.7%; in [3], -3.85%; in [4] it was 0.273%; in the test on Trypanosoma cruzi, -0.965%; in test [5], 1.91%. In addition, the Percent Effect in test [6] was 7.93%; in the test listed under Homo sapiens it was 14.7%; in test [7], 0.529%; in test [8] it was 9.76%; in test [9] it was -3.86%.
As for `Cc1ccccc1CN1CCCN(C2CCOC2=O)CC1` (stereo unspecified), the Percent Effect is -1.89% in test [1]; -18.9% in test [2]; -9.35% in [3]; 10.9% in test [4]; -3.3% in the test on Trypanosoma cruzi; 1.2% in [5]. Also, the Percent Effect in [6] came to 10.4%; in the test filed under Homo sapiens it was 0.38%; in test [7] it was 2.46%; in test [8] it was 3.7%; in test [9], 1.51%.
